These results are taken from PubChem BioAssay (NCATS).

“And” between values parts separate entries of the source, which are not always exact repeats. Identical values can stand only once. Results filed as inconclusive are left out. A number with no mark means an inactive call. The source made the active and inactive calls. Calls come from the whole dose curve; as a rule, active = well fitted activation curve with a large enough effect; inconclusive = small, poorly fitted or top-dose-only effect; inactive = no such curve, though single readings can be large or run the other way.
Potency is the fitted concentration of half-maximal effect.

Chain of Cellular tumor antigen p53 (Homo sapiens) (P04637 whole entry, looked up): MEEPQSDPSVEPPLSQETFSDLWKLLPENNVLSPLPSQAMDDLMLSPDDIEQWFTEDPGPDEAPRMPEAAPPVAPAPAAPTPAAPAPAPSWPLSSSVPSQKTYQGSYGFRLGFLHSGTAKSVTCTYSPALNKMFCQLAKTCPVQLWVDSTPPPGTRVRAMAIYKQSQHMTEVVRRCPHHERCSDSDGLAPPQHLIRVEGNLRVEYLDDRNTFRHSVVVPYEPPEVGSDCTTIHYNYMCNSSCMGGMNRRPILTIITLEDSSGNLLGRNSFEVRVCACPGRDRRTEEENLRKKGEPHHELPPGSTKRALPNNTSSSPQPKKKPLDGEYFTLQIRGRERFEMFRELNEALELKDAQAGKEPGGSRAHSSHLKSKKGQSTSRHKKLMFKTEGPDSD

For the experiment, the target named is Cellular tumor antigen p53 (Homo sapiens) (UniProt P04637). In words: Primary qHTS for small molecule compounds that upregulate eGFP-tagged delta133p53alpha (in N-terminal) cells. (AID 2060322).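 For activation: cells pre-induced with doxycycline then dosed without doxycycline; series mostly up to about 56 µM; 0% = DMSO vehicle and 100% = reference activator.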 Note: nearly all actives have a fitted effect of over 75% in size. Conditions: NCI-H358 eGFP-delta133p53alpha fluorescence, 24 h; activation: stronger effect = higher value. The text has this:
Assay Development and Screening Technology
National Center for Advancing Translational Sciences (NCATS),
National Institute of Health (NIH), Rockville, Maryland
Cellular senescence (CS) is one of the hallmarks of aging and age-related diseases. Senescent cells are characterized by an irreversible growth arrest, an increase in senescence-associated beta-galactosidase (SA-beta-gal) activity and p16INK4a expression, an activation of the DNA damage response pathways, and the emergence of a senescence-associated secretory phenotype (SASP).
Delta133p53alpha, a human/primate-specific p53 protein isoform, delays or inhibits the induction of CS and SASP in various types of human cells, including progeria-derived fibroblasts, primary normal astrocytes, and CD8+ T lymphocytes. Induction of delta133p53alpha with small molecule compounds may provide therapeutic opportunities for inhibition of senescence/SASP-associated pathologies in progeria syndromes, astrocyte-mediated neuroprotection in neurodegenerative diseases, and possibly prevention and treatment of a wider range of senescence- and aging-associated diseases.
Here we report the development and validation of a cell-based quantitative high throughput screening (qHTS) assay in 1,536-well format. This qHTS assay uses the NCI-H358 cell line with doxycycline-inducible expression of enhanced green fluorescent protein (eGFP)-tagged delta133p53alpha, which allows efficient and highly quantitative measurement of the protein levels.
PROTOCOL TABLE (as described by Inglese J, Shamu CE and Guy RK. 2007)
SEQUENCE No. (e.g., 1, 2, 3, etc.); […] (e.g., Cells, Incubation, Reagent, etc.); VALUE; DESCRIPTION.
1; Cells; 4uL; 800 doxycycline treated cells / well in doxycycline-free media, 1536-well black, clear-bottom low base Aurora microplates.
2; Compounds; 23 nL; Kalypsis pin tool (Wako) equipped with 1536-well pin heads, 5-azacytidine positive control.
3; Incubation; 24 hr; 37C, 5% CO2; 95% relative humidity.
4; Aspiration; 1x; BioTek EL406 washer dispenser (Agilent).
5; Fixing; 3.5% paraformaldehyde, BioTek EL406 washer dispenser (Agilent).
6; Washing; 1x PBS; BioTek EL406 washer dispenser (Agilent).
7; Nuclei staining; 1:1000 dilution of Hoechst 33342 (Thermofisher), BioTek EL406 washer dispenser (Agilent).
8; Incubation; 20 min; in the dark at room temperature.
9; Washing; 2x, 1x PBS (ThermoFisher), BioTek EL406 washer dispenser (Agilent).
10; Reagent; 10 uL; 1x PBS per well, sealed with clear adhesive tape.
NOTES (numbers refer to sequence numbers above).
1. NCI-H358 cells expressing eGFP-tagged delta133p53alpha were grown in T75 culture flasks and treated with doxycycline for 24h, at 10 ng/ml for eGFP-D133p53a cells (N-terminal cell) and 100 ng/ml for D133p53a-eGFP cells (C-terminal cells). Cells were trypsinized, counted using a Counted 3 Automated Cell Counter (Thermo Fisher), and diluted to a concentration of 200,000 cells/ml. A Multidrop Combi Reagent Dispenser (ThermoFisher) was used to dispense 800 cells/well in […] of doxycycline-free media, into 1536-well black/clear bottom low base plates (AuroraMicroplates).
2. After plating cells, 23 nl of compound library, DMSO vehicle control or positive control (5-azacytidine) were transferred by Pin Tool (Wako). The plate map layout was the same for each plate: (column 1) non-doxycycline treated cells + DMSO vehicle control; (column 2) doxycycline treated cells + DMSO vehicle control baseline; (column 3) doxycycline treated cells + positive control 57.5 uM final concentration 5-azacytidine; (column 4) doxycycline treated cells + serial dilution of 5-azacytidine, 16-point 1:2 titration spanning 1.8 nM to […] final concentration; (columns 5-48) doxycycline treated cells + titration of library compounds.
3. Cells were incubated at 37 °C, 5 % CO2, 95% RH with breathable metal lid for 24h.
4-10. […] After two washes, 10 ul of 1X PBS (Thermo Fisher) was dispensed to each well. Clear adhesive plate seals (VWR) were applied and plates stored at 4 °C.
11. […]
Take `O=C(O)c1ccnc2cc(C(OCCN3CCCCC3)c3ccccc3Cl)[nH]c12` (stereo not given): the activation was -17%. Consider `C=C(C)[C@@]12O[C@@H]1[C@@]1(C)C(=CC2=O)CC[C@@H](OC(C)=O)[C@@H]1C`, for which the Potency is 30.1 µM (active). On to `CN[C@@H]1Cc2cccc3[nH]c(=O)n(c23)C1`, for which the activation was 31.7%. Regarding `COc1cc(C[C@@H](C)N)c(OC)cc1Br`, the activation is -17.5%. `CCCCCN(C)CCC(O)(P(=O)(O)O)P(=O)(O)O`: the activation is 3.78% and 4.27%. As to `CC(Cc1ccccc1)NCCCCl` (stereo not given), the activation was -27.6%.

With `C=C1C(=O)CC2OC2(C)CC2OC(=O)C(=C)C2C(O)C1OC(=O)/C(C)=C\C` (stereo not given), the Potency is 18.6 µM (active). In the case of `Clc1ccc(CO/N=C(\Cn2ccnc2)c2ccc(Cl)cc2Cl)c(Cl)c1`, the activation was -8.37%. Regarding `CC(O)(CS(=O)(=O)c1ccc(F)cc1)C(=O)Nc1ccc(C#N)c(C(F)(F)F)c1` (stereo not given), the activation was -7.17% and -30.6% and 1.43%. The same measure, in the same setting: with `COC1C=CC23c4cc5c(cc4COC2(O)CN(C)C3C1)OCO5` (stereo not given) the figure was -5.36%; with `C[C@@H]1O[C@H](C[N+](C)(C)C)C[C@H]1O`, -7.38%. On to `COc1ccc(C(=O)c2c(C)n(CCN3CCOCC3)c3ccccc23)cc1`, for which the activation was 1.02%. The same measure, in the same setting: the figure for `CN1C[C@@H](NS(=O)(=O)N(C)C)C[C@@H]2c3cccc4c3c(cn4C)C[C@H]21` is 14.1%; for `O=S(=O)(c1ccccc1F)N1CCOc2c(N3CCNCC3)cccc21` it is 9.07%; for `C=C(CO)C(=O)O[C@H]1C/C(C)=C/CC/C(CO)=C/[C@H]2OC(=O)C(=C)[C@H]12` it is -16.8%. As to `COc1cc(N)c(Cl)cc1C(=O)NC1CN2CCC1CC2` (stereo not given), the activation was 10.7%. Take `O=C(O)c1ccc(=O)[nH]c1`: the activation was 11.9%. `C[N+]1(C)CCOC(O)(c2ccc(-c3ccc(C4(O)C[N+](C)(C)CCO4)cc3)cc2)C1` (stereo not given): the activation is 14.5%. On to `C[C@H]1C(=O)O[C@@H]2CCN3CC=C(COC(=O)[C@](C)(O)[C@]1(C)O)[C@H]23`, for which the activation was -36.8%. The same measure, in the same setting: with `COc1ccc(CC2C(=O)NC(C)C(=O)N(C)C3Cc4ccc(cc4)Oc4cc(ccc4OC4OC(CO)C(O)C(O)C4O)CC(C(=O)NC(C)C(=O)NC(CCC(=O)O)C(=O)N2C)N(C)C3=O)cc1` (stereo not given) the figure was 5.36%; with `O=c1[nH]c2cc(Cl)ccc2n1C1CCNCC1`, 9.6%. For the compound `CCC1(CC)C(=O)C=CNC1=O`, the activation is -17.5%. Still for that read-out and setting: the figure for `CCCCN1[C@@H]2CC[C@H]1CC(OC(c1ccc(F)cc1)c1ccc(F)cc1)C2` (stereo not given in full) is 2.39%; for `Nc1ccncc1` it is -16.4% and 3.84%; for `CCOC(=O)C(c1c(O)c2ccccc2oc1=O)c1c(O)c2ccccc2oc1=O` it is -3.95%. Regarding `CN1C(=O)CN=C(c2ccccc2)c2cc([N+](=O)[O-])ccc21`, the activation is -19.8%. Turning to `CC1=C2[C@H]3OC(=O)[C@@H](C)[C@@H]3CC[C@@]2(C)C=CC1=O`, the activation is 11.7%. As for `C=C1C[C@]2(O)[C@@]3(C)CCC(=O)C(C)(C)C3=C(O)C(=O)[C@@]2(C)[C@@H]2C(=O)O[C@@](C)(C(=O)OC)C(=O)[C@@]12C`, the activation is -4.58%. Regarding `CC(=O)OCC1=C(C(=O)O)N2C(=O)[C@@H](NC(=O)CCC[C@@H](N)C(=O)O)[C@H]2SC1`, the activation is 20.4%. Take `Cc1cc(C(=O)CN2CCCC2)c(C)n1-c1ccc(F)cc1`: the activation was 10% and -5.25%. In the case of `CC(C)(C)[C@]1(O)C[C@@H]2OC(=O)C[C@@]23C(=O)O[C@@H]2OC(=O)[C@H](O)C213` (stereo not given in full), the activation was 7.05%. Turning to `NC(C(=O)O)c1cc(=O)[nH]o1` (stereo not given), the activation is -10.1%. Same read-out and setting: the figure for `CCOP(=O)(NC(C)C)Oc1ccc(SC)c(C)c1` (stereo not given) is 10.7%. For the compound `CCN(CC)C(=O)c1ccc(C2=CC3(CCNCC3)Oc3cccc(O)c32)cc1`, the activation is -5.25%. Regarding `CN(C(=O)CN1C(=O)COc2cc(Cl)c(Cl)cc21)[C@@H](CN1CCCC1)c1ccc(-c2cccc(C(N)=O)c2)cc1`, the Potency is 21.3 µM (active).

For the compound `CN1CCc2cccc(Cl)c2CC1`, the activation is -13.1%. `Clc1ccccc1C(c1ccccc1)(c1ccccc1)n1cccn1`: the activation is 8.55%. For `C=C[C@@H]1CN2CCC1C[C@@H]2[C@@H](O)c1ccnc2ccccc12` (stereo not given in full), the activation was -22.8%. Take `Cc1nnc2n1-c1sc(CCC(=O)N3CCOCC3)cc1C(c1ccccc1Cl)=NC2`: the activation is -12.6%. With `COc1ccc2c(c1)[C@]13CCCCC1C(C2)N(C)CC3` (stereo not given in full), the activation is 8.01%.
